This passage reports Potency and activity change, negative = inhibition results from PubChem BioAssay AID504832 (National Center for Advancing Translational Sciences (NCATS), 2011).

Out of some 310,000 compounds screened, about 18,000 (5.8%) were called active. Roughly 22% stayed inconclusive and do not appear here. Calls follow the shape of the dose curve; as a rule, active = well fitted inhibition curve with a large enough effect; inconclusive = small, poorly fitted or top-dose-only effect, or another doubt; inactive = no such curve, though single readings can be large or run the other way. The list comes from a sample in which actives are over-represented; it also holds similar structures and randomly drawn compounds. Entries that show only a call come without a potency.
Potency is read from the fitted curve at half-maximal effect.

The nature of the assay: Primary qHTS for delayed death inhibitors of the malarial parasite plastid, 48 hour incubation. Particulars: P. falciparum luciferase growth in erythrocytes; series mostly up to 28.7 µM. The gist of the method: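 Here the parasites carry a stable luciferase gene and grow inside erythrocytes in Albumax-based RPMI medium with compound for one erythrocytic cycle. Activity is scored as loss of luminescent signal.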
(In general: Quantitative high-throughput screening tests each substance at several concentrations.)
Regarding `O=C(Oc1ccc(F)cc1)N1CCOCC1`, the Potency result is “inactive”.
The same measure, in the same setting: the entry for `O=C(NC1CCCCCC1)C1CCN(C(=O)c2ccc(Cl)cc2)CC1` is “inactive”.
The same measure, in the same setting: the figure for `Cc1ccc(N(Cc2cc(=O)[nH]c3ccccc23)C(=O)CCl)cc1` is 9.28 µM (active).
Still for that read-out and setting: the result for `O=C(OCC(=O)N1CCCC1)c1ccc(Cl)nc1` reads “inactive”; that for `CCNC(=O)CN(c1ccc(C)cc1)S(=O)(=O)c1ccc(SC)cc1`, “inactive”; that for `CC(=O)NS(=O)(=O)c1ccc2c(c1)Cc1cc(S(=O)(=O)NC(C)=O)ccc1-2`, “inactive”.
In the case of `Cc1ccc(N(C(=O)CNC(=O)c2ccco2)C(C(=O)NC2CCCC2)c2ccncc2)cc1` (centres undefined), the Potency result was “inactive”.
On the same count and under the same terms, the entry for `Cc1nnc(N/N=C/C2CC=CCC2)[nH]c1=O` (centres undefined) is “inactive”; for `CCOC(=O)c1c(C)[nH]c(C(=O)OCC(=O)N2CCCC2=O)c1C` it is “inactive”; for `COc1cc(C(=O)NCc2nnc(SCC(=O)c3ccc(Cl)cc3)o2)cc(OC)c1OC` it is “inactive”.
On the same count and under the same terms, the result for `COCCNC(=O)C(c1ccc(C)cc1)N(C(=O)CCC(=O)Nc1ccccn1)c1cccc(C)c1` (centres undefined) reads “inactive”; that for `Cc1cccc(-[n+]2c(-c3cccc(Br)c3)[nH]c3nc4ccccc4nc32)c1`, 13.1 µM (active); that for `CN(Cc1ccccc1)C(=O)c1ccc(COc2ccccc2)cc1`, “inactive”.
With `CC(=O)N1CC(=O)N(CC(=O)Nc2ccc(Br)cc2)C1=S`, the Potency result is “inactive”.
The same measure, in the same setting: the result for `COc1ccc(-c2cn[nH]c2-c2ccc(OC)cc2)cc1` reads “inactive”.
For the compound `COc1ccc(CCn2c(=N)c(C(=O)NCc3ccco3)cc3c(=O)n4cccc(C)c4nc32)cc1`, the Potency was 0.465 µM (active).
The same measure, in the same setting: the result for `CCc1c(C)nc(SCC(=O)NC2CCCC2)[nH]c1=O` reads “inactive”; that for `O=C(O)c1ccc(NC(=O)c2cn(-c3ccccc3)nc2-c2ccc(Cl)cc2)cc1`, “inactive”.
On the same count and under the same terms, the result for `CCOC(=O)c1cccc(NC(=O)CN(c2ccc(C)cc2)S(=O)(=O)c2c(C)noc2C)c1` reads 8.28 µM (active); that for `Nc1ccccc1SCc1cc([N+](=O)[O-])cc2c1OCOC2`, “inactive”.
The same measure, in the same setting: the result for `Cc1cc(C)c(S(=O)(=O)c2ccc(F)cc2C)c(=O)[nH]1` reads “inactive”.
For the compound `O=C(CN1C(=O)CCC1=O)Nc1ccc(S(=O)(=O)N2CCOCC2)cc1`, the Potency result was “inactive”.
On the same count and under the same terms, the entry for `COc1cc(C(=S)N2CCOCC2)ccc1O` is “inactive”.
Take `OC(COc1cccc2ccccc12)CN1CCN(c2ccccn2)CC1` (centres undefined): the Potency entry is “inactive”.
The same measure, in the same setting: the entry for `Cc1ccc(OCCOc2cccc(/C=N/NC(N)=O)c2)cc1` is “inactive”; for `O=C(NNC(=O)c1cc(S(=O)(=O)N2CCCCC2)ccc1Cl)c1ccccc1O` it is “inactive”; for `CCN(CC)C(=O)c1sc2nc(-c3ccccc3)ccc2c1N` it is “inactive”.
Take `Cc1cc(C)c2[nH]c(=O)c(CN(Cc3ccccc3)C(=S)NCCCN(C)C)cc2c1`: the Potency is 13.1 µM (active).
In the case of `COc1ccc(Oc2cn[nH]c2-c2ccc(OC)cc2O)cc1`, the Potency is 6.57 µM (active).
On the same count and under the same terms, the entry for `ClC(Cl)(Cl)c1ccccc1` is “inactive”; for `CC(C)c1c(C(=O)N/N=C/c2ccccc2C(=O)O)nnn1-c1nonc1N` it is “inactive”.
`O=C(OCCN=C1NS(=O)(=O)c2ccccc21)c1cccc([N+](=O)[O-])c1`: the Potency entry is “inactive”.
The same measure, in the same setting: the entry for `COc1ccc(NS(=O)(=O)c2ccc3oc(SCC(N)=O)nc3c2)cc1` is “inactive”; for `O=C(CSc1nc(Nc2ccccc2)nc(N2CCOCC2)n1)Nc1cc(Cl)ccc1O` it is 1.17 µM (active); for `Cc1ccc(NC(=O)CCN2C(=O)c3ccccc3C2=O)cc1C` it is “inactive”.
The same measure, in the same setting: the entry for `O=C(Cc1ncc(C(F)(F)F)cc1Cl)Nc1cccc(Br)c1` is “inactive”.
Same read-out and setting: the entry for `Cc1nc2ccc(C(=O)N/N=C/c3ccc(O)cc3)cc2[nH]1` is “inactive”; for `O=C(NCC(=O)N1CCN(c2ccccc2F)CC1)c1cccs1` it is “inactive”; for `O=C(CSc1nnnn1-c1ccc(O)cc1)N1N=C(c2ccc3ccccc3c2)CC1c1ccccc1` (centres undefined) it is 2.33 µM (active).
For `O=C(COCc1cc(-c2ccc3c(c2)OCO3)on1)N1CCN(c2cccc(Cl)c2)CC1`, the Potency entry was “inactive”.
On the same count and under the same terms, the entry for `COc1ccc(C(=O)NC(C)Cn2nc(C)cc2C)cc1OC1CCN(C(C)=O)CC1` (centres undefined) is “inactive”; for `COc1ccc(NC(=S)NC2CCS(=O)(=O)C2)cc1` (centres undefined) it is “inactive”.
Still for that read-out and setting: the result for `O=C(NC(=S)Nc1ccc(Cl)cc1Cl)C1CC1` reads “inactive”; that for `CN(c1ccc(O)cc1)c1nc(-c2cccnc2)cs1`, “inactive”.
On the same count and under the same terms, the entry for `CC(Sc1nncn1C)C(=O)Nc1cc(C(F)(F)F)ccc1N1CCOCC1` (centres undefined) is “inactive”.
Take `COC(=O)C1=C(C)Nc2ncnn2C1c1cccnc1` (centres undefined): the Potency entry is “inactive”.
On the same count and under the same terms, the entry for `Cc1c(C(=O)NC(C)C2CC3CCC2C3)cccc1[N+](=O)[O-]` (centres undefined) is “inactive”.
The same measure, in the same setting: the figure for `Cc1cc(C)n(-c2nnc(N3CCN(c4ccccc4)CC3)nn2)n1` is 0.329 µM (active); for `COc1ccc(S(=O)(=O)NCCOc2ccccc2)cc1F` it is “inactive”; for `O=C(CN1CCC(NC(=O)C2CC2)CC1)Nc1ccccc1[N+](=O)[O-]` it is “inactive”.
For the compound `COc1ccc(NC(=S)NCCNC(C)=O)cc1`, the Potency result is “inactive”.
Still for that read-out and setting: the result for `COc1cc(C(=O)N/C(=C\c2cn(C)c3ccccc23)C(=O)N2CCOCC2)cc(OC)c1OC` reads “inactive”.
Same read-out and setting: the result for `COC(=O)[C@H](Cc1ccccc1)NC(=O)Nc1ccc(OC)cc1` reads “inactive”; that for `C/C(N)=C(/C#N)C(=O)COC(=O)C1=NN(c2ccccc2)C(=O)CC1`, “inactive”; that for `S=C(Nc1cccc(Br)c1)N1CCn2cccc2C1c1cccnc1` (centres undefined), 11.7 µM (active).
Still for that read-out and setting: the result for `O=S(=O)(c1cccs1)N1CCN(Cc2ccccc2)CC1` reads “inactive”.
For the compound `COc1ccc(NC(=O)CSc2nnc(Cc3ccccc3)c(=O)n2N)cc1`, the Potency entry was “inactive”.
On the same count and under the same terms, the result for `Cc1cc(C)cc(NC(=O)C2CCCN2S(=O)(=O)c2cccc3cccnc23)c1` (centres undefined) reads “inactive”.
On the same count and under the same terms, the result for `O=C(NC1CCCCC1)c1cc([N+](=O)[O-])ccc1N1CCOCC1` reads “inactive”; that for `O=C(NCc1ccc(Cl)c(Cl)c1)c1cccnc1`, “inactive”.
Still for that read-out and setting: the figure for `Cn1c(=O)c2c(ncn2CC(COCc2ccccc2Cl)OCc2ccccc2Cl)n(C)c1=O` (centres undefined) is 8.28 µM (active); for `Cn1c(-c2ccc(C(F)(F)F)cc2)cc2onc(-c3ccccc3)c2c1=O` it is “inactive”; for `COc1ccccc1NC(=O)C1CCN(C(=O)c2ccc(C(C)(C)C)cc2)CC1` it is “inactive”.
For `COc1ccc(CN2CCCC(N3CCc4ccccc4C3)C2)c(O)c1` (centres undefined), the Potency was 1.65 µM (active).
The same measure, in the same setting: the entry for `CSc1ccc(Cl)c(C(=O)OCC(=O)N2CCNC2=O)c1` is “inactive”.
As for `CC1(C)CC(=O)c2ccc(O)cc2O1`, the Potency result was “inactive”.
The same measure, in the same setting: the result for `Cc1cccc(C(=O)Nc2ccc(Oc3cnccn3)cc2)c1` reads “inactive”; that for `Cc1ccc(C(=O)CSc2ccccc2C(=O)O)cc1`, “inactive”.
Same read-out and setting: the result for `COc1ccc(NC(=O)CN(C)CC(=O)Nc2cccc(C(F)(F)F)c2)cc1` reads “inactive”.
For the compound `Cc1[nH]c2ccc(C(=O)N3CCN(C)CC3)cc2c1C`, the Potency entry was “inactive”.
On the same count and under the same terms, the result for `O=C1OC(c2ccc(Cl)cc2)=N/C1=C\c1cccnc1` reads “inactive”; that for `Cc1ncoc1C(=O)NCCC(c1ccccc1)c1ccccc1`, “inactive”.
Still for that read-out and setting: the result for `CCCNC(=S)N1CCC(NC(=O)c2ccc(OC)cc2)CC1` reads “inactive”; that for `CCOc1ccc(C(O)Cn2c(=N)n(CCN3CCCCC3)c3ccccc32)cc1` (centres undefined), 4.65 µM (active); that for `COCC1CCN(C(=O)CCc2nnc(C3(c4ccc(Cl)cc4)CCC3)o2)C1` (centres undefined), “inactive”.
Regarding `CN1c2ccc([N+](=O)[O-])cc2C(C)(C)C12C=Cc1cc(C(=O)O)ccc1O2` (centres undefined), the activity change, negative = inhibition is 16.2% [at 0.00184 µM] (inactive).
As to `COc1ccc(C2Nc3ccccc3C(=O)N2c2ccc(Cl)cc2)cc1Cn1cc([N+](=O)[O-])cn1` (centres undefined), the Potency result is “inactive”.
The same measure, in the same setting: the result for `CCc1nc(N2CCN(c3nc(C)cc(C)n3)CC2)c2oc3ccccc3c2n1` reads “inactive”; that for `CC(C)(C)OC(=O)N1CCC(C(=O)NNC(=O)c2ccc(Cl)cc2Cl)CC1`, “inactive”.
On the same count and under the same terms, the result for `CC(NC(=O)CN(C)S(=O)(=O)c1ccc(F)cc1)C1CC2CCC1C2` (centres undefined) reads “inactive”; that for `Cc1ccc(-n2c(SCC(=O)N/N=C/C=C/c3ccccc3[N+](=O)[O-])nc3ccccc3c2=O)cc1`, 13.1 µM (active); that for `NC(=O)c1ccc(Nc2ccc3nonc3c2[N+](=O)[O-])cc1`, “inactive”.
Still for that read-out and setting: the entry for `O=C(NCCOc1cccnc1)c1ccc(OC2CCN(Cc3ccccn3)CC2)cc1` is “inactive”.
Regarding `CCn1c(CC(=O)Nc2ccccc2C)nnc1SCC(=O)NC1=NCCS1`, the Potency entry is “inactive”.
In the case of `O=C(Nc1ccc(N2CCN(C(=O)c3ccccc3)CC2)c(Cl)c1)c1ncn[nH]1`, the Potency is 11.7 µM (active).
Still for that read-out and setting: the entry for `Cc1ccc(NS(=O)(=O)c2ccc(-c3ccc(=O)[nH]n3)o2)c(C)c1` is “inactive”; for `CCOc1cc(N2CCOCC2)c(OCC)cc1NC(=O)COc1cccc2cccnc12` it is 3.29 µM (active); for `CCOC(=O)c1c(NC(=O)C2(C)Cc3ccccc3C(=O)O2)sc2c1CCCC2` (centres undefined) it is “inactive”.
The same measure, in the same setting: the result for `Cc1nc([N+](=O)[O-])cn1CC(=O)Nc1ccc(Cl)cc1` reads “inactive”; that for `Cc1ccc(OCC(=O)NNC(=S)NCc2ccccc2)cc1`, “inactive”.
Same read-out and setting: the result for `CSc1ccccc1NC(=O)C(C)N1C(=O)c2ccccc2S1(=O)=O` (centres undefined) reads “inactive”; that for `O=C(CSc1ccc(-c2ccc(Br)cc2)nn1)NCC1CCCO1` (centres undefined), “inactive”; that for `COCCNc1nc(N)c([N+](=O)[O-])c(NCCO)n1`, “inactive”.
Regarding `N#C/C(=C\C1=C(N2CCOCC2)C(=C\c2ccccc2)/CC1)C(=O)Nc1ccccc1F`, the Potency result was “inactive”.
Still for that read-out and setting: the entry for `CC(C)(CNC(=O)Cc1ccc(Cl)cc1Cl)N1CCOCC1` is “inactive”; for `CCOc1ccc(S(=O)(=O)N2CCN(C(=S)NCC3CCCO3)CC2)cc1` (centres undefined) it is 5.22 µM (active).
On the same count and under the same terms, the entry for `Cc1[nH]c(C)c(S(=O)(=O)N2CCC(C)CC2)c1C(=O)N1CCCC1` is “inactive”; for `CC(C)c1ccc(N2CCN(C(=O)c3ccccc3NC(=O)/C=C(\C(=O)O)c3ccccc3)CC2)cc1` it is 13.1 µM (active); for `COc1ccc(NC(=O)NCc2ccc3c(c2)OCO3)c(OC)c1` it is “inactive”.
On the same count and under the same terms, the result for `Cc1ccc(C(=O)OCC(=O)N2CC(C)CC(C)C2)cc1S(=O)(=O)N1CCCCC1` (centres undefined) reads “inactive”; that for `CCN1C(=NCCc2cccnc2)N[C@@H](c2ccccc2)C(C(=O)OC)=C1C`, “inactive”; that for `Cc1ccc(S(=O)(=O)N2CCCCC2)cc1NC(=O)c1cccnc1`, “inactive”.
Consider `Cc1cc(C)c(S(=O)(=O)N2CCC(C(=O)OCc3c(C)noc3C)CC2)c(C)c1`, for which the Potency was 11.7 µM (active).
Same read-out and setting: the result for `O=Cc1cn(Cc2ccc(F)cc2Cl)c2ccccc12` reads “inactive”.
